D1 antag: blocks dopamine activation of the human D1 receptor; HEK293 TREx D1 cells, calcium flux, dopamine EC80; active compounds read low; activity change, negative = inhibition, % at 10 µM; 360,000 compounds, 3.2% hits; in the data active = activity change below about -30%; note: % is set by controls: 0 for no effect and ±100 for the full control effect
Target sequence (P21728 whole entry, looked up): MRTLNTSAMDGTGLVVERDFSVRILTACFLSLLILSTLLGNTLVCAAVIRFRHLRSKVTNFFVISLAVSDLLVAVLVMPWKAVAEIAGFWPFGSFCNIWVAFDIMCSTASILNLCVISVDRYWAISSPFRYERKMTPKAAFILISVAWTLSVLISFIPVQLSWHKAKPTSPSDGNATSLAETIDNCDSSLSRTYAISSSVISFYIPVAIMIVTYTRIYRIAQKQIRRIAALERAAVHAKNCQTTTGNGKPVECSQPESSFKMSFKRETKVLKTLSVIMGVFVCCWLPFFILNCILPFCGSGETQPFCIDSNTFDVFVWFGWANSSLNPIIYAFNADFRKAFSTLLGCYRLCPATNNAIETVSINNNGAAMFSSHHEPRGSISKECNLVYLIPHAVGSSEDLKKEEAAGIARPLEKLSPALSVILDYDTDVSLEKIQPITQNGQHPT
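Using tetracycline-induced force-coupled D1 Hek293 cells and a calcium dye, signals were followed for 180 s after compound, then for 180 s after EC80 dopamine, to detect inhibitors.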
D1 agonist: activates the human D1 dopamine receptor; P21728; activation, % at 2 µM; 360,000 compounds, 1% hits; HEK293 T-REx D1 cells, calcium flux, agonist mode; in the data active = activation above about 30%; note: 0% is about no effect
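Inducible HEK293 T-REx D1 cells, force-coupled to calcium signalling, were plated at 4000 cells/well with tetracycline and held overnight at 30 C. After no-wash calcium dye loading, compound-evoked calcium rise over 180 s flagged agonists.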
D1 PAM: enhances dopamine response at the human D1 receptor; potentiation, % at 10 µM; P21728; 360,000 compounds, 0.036% hits; HEK293 TREx D1 cells, calcium flux, dopamine EC20 potentiation; in the data active = potentiation above about 30%; note: 0% is about no effect
DRD3 agonist: activates the human D3 dopamine receptor | P35462 | D3R DiscoveRx beta-arrestin cells, luminescence, 90 min | max activation, % | 410,000 compounds, 0.58% hits | AID 652048; in the data active = max activation above about 30%; note: 0% is about no effect
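Agonist mode: compounds and dopamine controls were applied to plated cells for 90 min at 37 degrees C after an overnight attachment at 1500 cells/well. Luminescent read-out followed 30 - 60 minutes at room temperature with DiscoveRx detection reagent.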
D3 antag: D3 dopamine receptor (human) antagonism; P35462; D3R cells, DiscoveRx beta-arrestin luminescence, antagonist mode; active compounds read low; max response, negative = inhibition, %; 360,000 compounds, 2.5% hits; in the data active = max response below about -50%; note: % is set by controls: 0 for no effect and ±100 for the full control effect
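Cells expressing the human receptor were seeded at 1500 cells/well, incubated overnight at 37 degrees C in 5% CO2, then exposed to library compounds with dopamine controls for 90 minutes at 37 degrees C before luminescent detection.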
An asterisk follows results filed as active; ? = inconclusive; nt = no result shown. An excerpt weighted towards active compounds, which were near 6.1% of everything screened.

SMILES | D1 antag | D1 agonist | D1 PAM | DRD3 agonist | D3 antag
Cc1ccccc1CNCCCSc1nnnn1-c1ccccc1 | 4.0 | 35.6* | -1.2 | -25.5 | nt
O=C(Cc1c[nH]c2ccccc12)Nc1cccc(S(=O)(=O)N2CCCCC2)c1 | -30.3* | -0.1 | -8.1 | nt | nt
CC(=O)Nc1cccc(NC(=O)CSc2nc3ccccc3o2)c1 | 3.4 | 13.1 | -2.8 | 1.7 | 8.1
CCCCCn1cc2c(c1-c1ccc(Cl)cc1)c(=O)n(C)c(=O)n2C | -1.7 | 0.2 | -0.2 | -8.2 | nt
Cc1ccccc1OCc1ccc(-c2nc(C#N)c(NCCCN(C)C)o2)o1 | -21.5 | 43.9* | -1.3 | -3.0 | nt
COc1ccc(Nc2oc(COc3ccc(Cl)cc3)nc2C#N)cc1 | 0.3 | -0.9 | -4.4 | 0.3 | -10.3
Cc1ccc(C(=O)NCCCNC(=O)COc2ccc(Cl)c(C)c2)cn1 | -39.5* | 4.8 | -1.8 | 3.5 | 9.7
N#CC(=C1C=CC(=NO)C(Cl)=C1)c1ccccc1 | nt | nt | nt | -13.1 | -81.5*
CSc1nc(N)c(C#N)c(-c2ccc(Cl)cc2)c1C#N | -32.2* | 8.5 | -10.8 | -3.9 | 25.4
CCCN1CCC(NC(=O)Nc2ccc(F)cc2F)CC1 | -4.0 | 1.4 | -1.9 | -4.4 | -53.2*
O=C(O)c1cccc(S(=O)(=O)Nc2ccc3oc(=O)sc3c2)c1 | 4.7 | 3.0 | -0.8 | -1.6 | -87.5*
Cc1ccc(CN(Cc2ccco2)c2cnc(S(C)(=O)=O)nc2C(=O)Nc2ccc(Br)cc2)o1 | 12.2 | -3.5 | 3.2 | -7.5 | nt
COc1ccc(C2N3CC4(C)CN2CC(C)(C3)C4)cc1OC (centres undefined) | -35.6* | 1.8 | 4.2 | 1.4 | 7.7
COc1ccc(OCCNc2cc(N3CCCCC3)ccc2[N+](=O)[O-])cc1 | -7.1 | 6.2 | 5.7 | -6.0 | -14.0
CCCCNC(=O)CN1C(=O)NC2NC(=O)NC21 (centres undefined) | -43.2* | 0.4 | -7.2 | -6.2 | 17.0
CCC(C)NC(=O)CSc1nc2c(sc3ccccc32)c(=O)n1CCc1ccccc1 (centres undefined) | 2.4 | 3.2 | -0.6 | -8.0 | nt
O=C(Cc1csc(NC(=O)Nc2cccc(Cl)c2)n1)NCc1ccccn1 | -31.4* | 7.4 | -5.2 | -14.7 | -8.3
Cc1nn(-c2ccccc2)c(C)c1/C=N/NC(=O)c1cc(-c2ccc(Br)s2)[nH]n1 | -9.0 | 2.3 | -7.0 | 8.1 | 5.0
Cc1c(NC(=O)Nc2cccs2)cccc1[N+](=O)[O-] | -36.0* | 18.1 | -12.2 | -9.5 | -12.4
Cc1ccc(NC(=S)NC(=O)c2ccc(-c3ccc(Cl)cc3)o2)c(O)c1 | 5.3 | 0.9 | -16.6 | -16.4 | -100.5*
C/C(=N/NC(=O)c1cc(-c2ccc(Br)s2)[nH]n1)c1ccco1 | -46.0* | 0.0 | -10.2 | -21.1 | -17.5
C=C(C)CSC1=C(C#N)C(c2ccsc2)CC(=O)N1 (centres undefined) | -38.9* | 4.8 | 0.6 | -5.1 | -17.1
Cc1cccc(/C=C2/Sc3ccc(C(=O)NCCN4CCCC4)cc3NC2=O)c1 | -14.2 | 1.3 | -4.5 | -11.3 | -6.7
CCC1CCCCN1C/C=C/c1ccccc1[N+](=O)[O-] (centres undefined) | 4.8 | 2.2 | 0.9 | -26.7 | -55.2*
COc1ccc(C(=O)NCC(=O)N2CCN(c3ccc(F)cc3)CC2)cc1 | 7.0 | -3.3 | -4.8 | 7.4 | 17.3
SMILES | D1 antag | D1 agonist | D1 PAM | DRD3 agonist | D3 antag
CCOc1ccc(N2CC(C(=O)NCC(=O)Nc3ccc(F)c(F)c3F)CC2=O)cc1 (centres undefined) | -31.9* | 0.8 | -2.0 | -5.2 | -6.3
CC1CCCN(CCSc2ccc(Cl)cc2)C1 (centres undefined) | 1.5 | 0.4 | -1.7 | -13.3 | ?
CCCS(=O)(=O)c1nc(S(=O)(=O)c2ccc(Cl)cc2)c(N2CCC(O)CC2)s1 | -16.2 | 3.3 | 51.6* | -12.6 | 2.1
CC(C)CNc1nc(Oc2ccc(=O)n(C)n2)nc(N2CCOCC2)n1 | -43.3* | 3.3 | -12.3 | 3.1 | -22.7
Nc1c(Cl)cc(-c2[nH]c3cc(C(=O)NCCO)ccc3c(=O)c2O)cc1Cl | 12.1 | 11.7 | -3.9 | 34.6* | 31.9
Cc1ccccc1C(=O)Nc1ccc(CN2CCOCC2)cc1 | -9.3 | 6.3 | -5.7 | 0.9 | 4.8
COc1ccc(-n2nnnc2C(c2cccs2)N2CCN(C/C=C/c3ccccc3)CC2)cc1 (centres undefined) | nt | nt | nt | -23.3 | -59.6*
C=C(C)COc1ccc(-c2[nH]ncc2Oc2ccccc2OC)c(O)c1 | -26.9 | 0.9 | -2.2 | -2.3 | ?

Assay outcomes: PubChem BioAssay, National Center for Advancing Translational Sciences (NCATS)
